From PubChem BioAssay AID1851 (National Center for Advancing Translational Sciences (NCATS), 2009) come the findings set out here.

The structures appear in SMILES notation. About 5,100 (32%) of roughly 16,000 compounds were called active. Inconclusive results (about 25%) are left out. Some of the results follow. Unmarked numbers belong to inactive results. Calls follow the shape of the dose curve; as a rule, active = well fitted curve in the direction sought with a large enough effect; inconclusive = small, poorly fitted or top-dose-only effect, or effect the other way; inactive = no such curve, though single readings can be large or run the other way.
% is scaled to controls: 0 for no effect and ±100 for the full control effect.

Chain of Cytochrome P450 3A4 (Homo sapiens) (P08684 whole entry, looked up): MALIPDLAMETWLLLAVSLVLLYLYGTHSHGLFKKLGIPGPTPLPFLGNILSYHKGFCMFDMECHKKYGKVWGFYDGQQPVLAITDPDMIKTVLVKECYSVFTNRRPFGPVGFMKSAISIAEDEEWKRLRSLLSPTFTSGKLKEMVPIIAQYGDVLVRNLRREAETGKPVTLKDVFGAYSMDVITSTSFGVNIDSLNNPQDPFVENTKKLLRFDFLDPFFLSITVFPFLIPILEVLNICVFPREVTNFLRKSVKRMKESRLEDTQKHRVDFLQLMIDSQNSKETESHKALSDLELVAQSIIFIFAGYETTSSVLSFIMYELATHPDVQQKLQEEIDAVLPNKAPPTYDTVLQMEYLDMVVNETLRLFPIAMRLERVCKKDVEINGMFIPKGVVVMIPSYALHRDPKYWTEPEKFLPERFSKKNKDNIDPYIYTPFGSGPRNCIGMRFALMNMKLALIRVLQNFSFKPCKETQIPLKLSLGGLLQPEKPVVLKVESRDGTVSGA

This experiment addresses Cytochrome P450 3A4 (Homo sapiens) (UniProt P08684). Nature of the experiment: Cytochrome panel assay with activity outcomes. As to conditions: recombinant CYP, pro-luciferin dealkylation, luminescence, p450-cyp3a4; series mostly up to 57.1 µM; activity, negative = inhibition: at the top concentration.
Consider `CCc1nc(SCC(=O)NNC(=O)C2CCCCC2)c2ccccc2n1`, for which the “activity, negative = inhibition” value is 12.1%.

For orientation: AC50 means the midpoint of the concentration-response curve, whichever way the signal moves. Take `COc1ccc(CNc2ncnc3ccc(-c4c(C)noc4C)cc23)c(OC)c1`: the half-maximal activity concentration (AC50) was 3.16 µM (active).

With `COc1ccc(C[N+](C)(C)N)cc1OC`, the “activity, negative = inhibition” value is -9.55% [at 11.4 µM].

`O=C(c1ccncc1)N1CCC2(CC1)CN(c1cccc(-c3ccccc3)c1)C2`: the concentration at half-maximal activity (AC50) was 7.94 µM (active).

Take `CC(=O)Nc1ccc(Cc2ccc3[nH]c(=O)cc(C)c3c2)cc1`: the “activity, negative = inhibition” value is -20.4% [at 11.4 µM].

As for `CCN(CC)C(=O)CSc1nc2ccc(NC(=O)CSc3nnc(COc4ccccc4C)n3C)cc2s1`, the activity, negative = inhibition is -17.9% [at 2.29 µM].

On to `CCN1CCc2nc(NC(=O)c3ccc4c(c3)OCCO4)sc2C1`, for which the half-maximal activity concentration (AC50) was 14.1 µM (active).

Consider `CCC(C)NC(=O)C1CC(c2ccc(OC)cc2)=NO1` (configuration not stated), for which the “activity, negative = inhibition” value is 20.4%.

`C/C(CCN1CCCCc2nc(C)c(C)cc21)=N\O[C@@H](C)CN1CCCCc2nc(C)c(C)cc21`: the AC50 is 3.98 µM (active).

Consider `O=C(NC(NCc1ccccc1)C(Cl)(Cl)Cl)c1cccnc1` (configuration not stated), for which the half-maximal activity concentration (AC50) is 12.6 µM (active).

`[N-]=[N+]=Nc1ccc(C(=O)CSC[C@@H](NC(=O)CC[C@@H](N)C(=O)O)C(=O)NCC(=O)O)cc1`: the “activity, negative = inhibition” value is 1.42%.

Consider `CCOC(=O)C1=C(c2ccccc2)N=c2s/c(=C\c3ccc(O)cc3)c(=O)n2C1c1cccs1` (configuration not stated), for which the half-maximal activity concentration (AC50) was 3.55 µM (active).

For `O=C(COc1ccccc1Cl)NC(=S)Nc1cccc(NC(=O)c2ccccc2Cl)c1`, the activity, negative = inhibition was 7.56% [at 2.29 µM].

Turning to `CCc1cccc2c(-c3ccccc3)c3c(nc12)OCC3`, the “activity, negative = inhibition” value was -68.4%.

For `CN(C)Cc1ccc(C(C)(C)C)cc1-c1cc(C(C)(C)C)ccc1CN(C)C`, the activity, negative = inhibition was 0.94% [at 11.4 µM].

Consider `COc1ccc2c(CC(=O)NCC3CCC(C(=O)O)CC3)cc(=O)oc2c1` (configuration not stated), for which the “activity, negative = inhibition” value is -1.71%.

On to `CC[C@](N)(C(=O)O)C(C)C`, for which the activity, negative = inhibition was -7.26% [at 11.4 µM].

Regarding `CCCCc1c2ccccc2nc2[nH]c3ccccc3c12`, the concentration at half-maximal activity (AC50) is 15.8 µM (active).

With `c1cncc(CNc2ncnc3ccc(-c4ccoc4)cc23)c1`, the AC50 is 1.58 µM (active).

With `CCCCN1C(=O)C(NC(=O)c2cccnc2)(C(F)(F)F)C2=C1CC(C)(C)CC2=O` (configuration not stated), the AC50 was 7.94 µM (active).

As to `CC(=O)COc1ccc2c(C)c(C)c(=O)oc2c1`, the activity, negative = inhibition is -1.64% [at 2.29 µM].

Regarding `COc1cccc(Cn2c(=O)c(CCc3ccccc3)nc3cnc(N4CCNCC4)nc32)c1`, the AC50 is 15.8 µM (active).

In the case of `CCSc1nnc(NC(=O)C(C(F)(F)F)C(F)(F)F)s1`, the “activity, negative = inhibition” value was -17%.

`CCCC(C(=O)Nc1nccs1)c1ccccc1` (configuration not stated): the concentration at half-maximal activity (AC50) is 12.6 µM (active).

As for `COc1ccc(NC(=O)N2CC3(CCN(C(=O)c4ccco4)CC3)C2)cc1`, the “activity, negative = inhibition” value was -10.7%.

Turning to `C/C(Cn1nc([N+](=O)[O-])cc1C)=N\NC(=O)c1ccc(O)cc1O`, the activity, negative = inhibition is -3.84% [at 2.29 µM].

Regarding `COCCn1c(=O)c(-c2ccc(OC)cc2)nc2cnc(N3CCOCC3)nc21`, the “activity, negative = inhibition” value is -11.4%.

Take `Cc1cc(C)nc(NS(=O)(=O)c2ccc(N)cc2)n1`: the AC50 entry is “inactive”.

Take `CCC(=O)Nc1nonc1-c1nc2ccccc2n1N(C(=O)CC)C(=O)CC`: the concentration at half-maximal activity (AC50) is 22.4 µM (active).

Take `CCOC(=O)N1CCN(c2nc(-c3ccco3)cc(C(F)(F)F)n2)CC1`: the “activity, negative = inhibition” value was -18%.

Consider `Cc1ccc(N=Nc2c(N)n(-c3ccccc3)[nH]c2=O)cc1`, for which the half-maximal activity concentration (AC50) was 11.2 µM (active).

On to `COC(=O)[C@@H]1O[C@@H](c2c(OC)c(OC)c(C)c(OC)c2OC)[C@H](C)[C@@H](O)[C@@H]1C`, for which the activity, negative = inhibition was -7.25% [at 11.4 µM].

Consider `Cc1cc(Cl)ccc1OCC(=O)NCc1ccncc1`, for which the AC50 was 1.41 µM (active).

On to `CCN(CC)CCCN(Cc1cc2ccc(C)c(C)c2[nH]c1=O)C(=O)NC1CCCCC1`, for which the AC50 was 2.82 µM (active).

For the molecule `CCC/C=C(\CCC)C(NS(=O)(=O)c1ccccc1)c1ccc(C(F)(F)F)cc1` (configuration not stated), the half-maximal activity concentration (AC50) is 6.31 µM (active).

With `O=C(Nc1cccc2nsnc12)c1ccc(-c2cccc(Cl)c2)o1`, the activity, negative = inhibition is 1.55% [at 2.29 µM].

With `COc1ccccc1-c1cc(C(F)(F)F)nc(S(=O)(=O)CCCC(=O)NC(C)C)n1`, the AC50 is 12.6 µM (active).

Regarding `Cc1nc(SCC(=O)Nc2ccc(N3CCOCC3)cc2)nc(C)c1C`, the AC50 is 14.1 µM (active).

On to `O=C(O)/C=C\[C@H](O)c1ccc(Cl)cc1`, for which the “activity, negative = inhibition” value was 2.09%.

`Nc1cc(=O)nc(SCC(=O)Nc2cccc3ccccc23)n1CCc1ccccc1`: the concentration at half-maximal activity (AC50) is 0.126 µM (active).

For `COc1ccc2c3c(ccc2c1)N[C@H](C(=O)O)CC3`, the activity, negative = inhibition is -10.2% [at 11.4 µM].

Consider `O=S(=O)(O)c1ccc2cc(N=Nc3cc(S(=O)(=O)O)c4cccnc4c3O)ccc2c1`, for which the activity, negative = inhibition is -6.99% [at 11.4 µM].

As for `O=C(NC1CCCC1)c1cccnc1N1CCCCCC1`, the AC50 is 14.1 µM (active).

`CC(=O)N1CCC2(CC1)CCN(c1cccc(-c3ccccc3)c1)CC2`: the “activity, negative = inhibition” value was -17.6%.

Consider `COCCNC(=O)COc1ccc(Oc2ccccc2)cc1`, for which the “activity, negative = inhibition” value was -13.2%.

For `O=C(O)[C@H](/C=C\c1ccccc1)c1ccccc1`, the “activity, negative = inhibition” value was -11.9% [at 11.4 µM].

On to `COc1cccc(-c2ccc3ncnc(NCCNC(C)=O)c3c2)c1`, for which the half-maximal activity concentration (AC50) is 15.8 µM (active).
